Compound activity (PubChem)
HPGD block: blocks human HPGD enzyme activity. AID 894. Potency, µM, without a hit: at the highest dose activity change, negative = inhibition, most hits filed as inhibitors. 4.3% of 150,000 active. purified HPGD, NADH fluorescence kinetic, PGE2 substrate; active = well fitted inhibition curve with a large enough effect, not every such curve was filed as active; inconclusive = small, poorly fitted or top-dose-only effect, or another doubt; inactive = no such curve, though single readings can be large or run the other way; note: potency is the fitted concentration of half-maximal effect
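NADH formation kinetics: reaction with 30 uM PGE2 and 1 mM NAD+ (final), 20 nM enzyme, Tris-HCl pH 8 with Tween 20, after 15 min compound preincubation at room temperature. Fluorescence change, last versus first of five reads.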
ALOX12 inhib: 12-hLO (ALOX12) enzyme inhibition. P18054. purified 12-hLO, xylenol orange hydroperoxide absorbance. Potency, µM (titrated, usually from 57.1 µM), without a hit: top-dose activity change, negative = inhibition, actives largely listed as inhibitors. 0.12% of 150,000 active; note: potency is the fitted concentration of half-maximal effect; nearly all actives have a fitted effect of over 55% in size
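Xylenol orange chromogenic assay: hydroperoxide from 12hLO oxidises Fe(II), giving red-shifted Fe(III)-XO absorbance. Conditions: 150 nM enzyme, 40 uM arachidonic acid, 25 mM Hepes pH 7.0, 0.01% Triton X-100, 30 min, room temperature.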
GLA spleen mod: inhibitors or activators of human alpha-galactosidase in spleen homogenate. human spleen homogenate, 4MU-alpha-Gal fluorescence, 40 min. Potency, µM (top dose mostly 80 µM), without a hit: at the top dose activity change, negative = inhibition, most hits filed as inhibitors. P06280. 0.008% of 240,000 active;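 note: potency is the fitted concentration of half-maximal effect; 0% = enzyme with vehicle and -100% = no enzyme basal signal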
Target sequence (P06280 32-429 limits assumed): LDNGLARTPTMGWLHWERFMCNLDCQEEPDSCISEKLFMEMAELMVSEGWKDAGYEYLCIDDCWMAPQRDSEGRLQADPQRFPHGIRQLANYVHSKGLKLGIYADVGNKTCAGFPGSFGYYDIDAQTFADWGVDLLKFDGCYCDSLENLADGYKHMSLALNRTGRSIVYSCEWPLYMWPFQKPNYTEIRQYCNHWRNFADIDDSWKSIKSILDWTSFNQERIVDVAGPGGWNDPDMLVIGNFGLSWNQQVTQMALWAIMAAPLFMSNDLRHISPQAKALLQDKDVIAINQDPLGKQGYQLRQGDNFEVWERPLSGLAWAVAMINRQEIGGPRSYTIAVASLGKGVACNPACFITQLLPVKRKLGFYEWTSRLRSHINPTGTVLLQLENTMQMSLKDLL
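qHTS titration in buffer at pH 5.0. Alpha-galactosidase activity in spleen homogenate was measured via 4-methylumbelliferone release from 1 mM fluorogenic substrate after 40 min at 37C and a pH 10 stop. AC50 came from Hill fits of control-normalized data.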
ALDH1A1 inh: ALDH1A1 (human) enzyme inhibition; 7.3% of 220,000 active; Purified ALDH1A1, NADH fluorescence, propionaldehyde substrate; AID 1030; Potency, µM (series often up to 75.3 µM), for the others: at the top dose activity, negative = inhibition, most hits filed as inhibitors; P00352; active = well fitted inhibition curve with a large enough effect, not every such curve was filed as active; inconclusive = small, poorly fitted or top-dose-only effect, or another doubt; inactive = no such curve, though single readings can be large or run the other way;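 note: potency is the fitted concentration of half-maximal effect; plate controls were no enzyme wells and a reference inhibitor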
PNC assembly inh: inhibitors of perinucleolar compartment assembly | AID 2417 | activity change (PNC), negative = inhibition, % at 10 µM | 3.1% of 140,000 active | PC3M PTB-GFP, PNC prevalence imaging, 16 h; hits give low values;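 active = readout at or below -70, meaning at least 70% loss of cells showing the perinucleolar compartment, a nuclear body marking cancer cells; inconclusive = readout between -30 and a set limit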;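 note: plate controls were DMSO wells for no effect and camptothecin positive control wells for full effect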
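Read-out is percentage of cells bearing a perinucleolar compartment, from automated 20x imaging of fixed, Hoechst-stained PC3M PTB-GFP cells. Cells were seeded 4 h, then exposed 16 h to compound (23 nl of library stock) in duplicate plates.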
GLA inh pH 4.5: inhibitors of human alpha-galactosidase A at pH 4.5 | 230,000 tested, under 10 active | activity change, negative = inhibition, % at 105 µM | P06280 | purified enzyme, 4-MU-alpha-Gal fluorescence, pH 4.5 | AID 1467;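 note: 0% = full activity with enzyme and -100% = basal without enzyme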
Target sequence (P06280 whole entry, looked up): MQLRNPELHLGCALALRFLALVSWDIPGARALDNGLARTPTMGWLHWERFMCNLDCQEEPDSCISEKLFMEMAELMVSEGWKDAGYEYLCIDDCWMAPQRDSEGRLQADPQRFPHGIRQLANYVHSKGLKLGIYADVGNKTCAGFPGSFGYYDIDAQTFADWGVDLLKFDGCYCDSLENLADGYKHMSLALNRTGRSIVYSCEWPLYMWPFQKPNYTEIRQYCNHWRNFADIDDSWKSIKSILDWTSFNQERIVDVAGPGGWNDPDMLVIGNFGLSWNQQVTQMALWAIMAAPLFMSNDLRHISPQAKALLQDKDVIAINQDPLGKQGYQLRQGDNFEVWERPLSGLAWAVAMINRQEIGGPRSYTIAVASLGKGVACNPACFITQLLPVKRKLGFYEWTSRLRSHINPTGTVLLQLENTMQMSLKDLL
* hit, by the source's call; ? = inconclusive; . = no result given; [ ] = remark or other dose. Shown are actives, neighbours in structure and some others; about 10% of the full set was active somewhere. Unless noted, calls come from the whole dose curve; as a rule, active = well fitted curve in the direction sought with a large enough effect; inconclusive = small, poorly fitted or top-dose-only effect, or another doubt; inactive = no such curve, though single readings can be large; an effect the other way counts as inactive or inconclusive. Unless noted, % is set by controls: 0 for no effect and ±100 for the full control effect.

SMILES | HPGD block | ALOX12 inhib | GLA spleen mod | ALDH1A1 inh | PNC assembly inh | GLA inh pH 4.5
C=CCc1cccc(OC)c1OCCOCCn1ccnc1 | -1.4% | 1.4% | 4.9% | 20µM* | 16.9 | -3.8
COc1ccc(CNc2cc(C)ccc2C)c(OC)c1OC | -21.7% | -4.5% | -5.4% | ? | 1.5 | -0.2
Cc1c(N)cccc1Cl | -4.6% | 2.1% | 3.2% | ? | . | .
CC1=C(C(=O)OCc2ccccc2)C(c2ccc(-c3ccccc3)cc2)NC(=O)N1CCCCCC(=O)O (stereo not drawn) | -9.6% | 0.8% | 2.9% | -8.5% | 47.4 | 5.5
CC(C)c1ccc(C(=O)NC(=S)Nc2ccc3[nH]c(=O)[nH]c3c2)cc1 | . | . | 2.2% | . | . | -1.0
Cc1ccn2c(/C=N/OCc3ccc(F)cc3)c(-c3ccc(Cl)cc3)nc2c1 | . | -3.4% | 2.3% | 22.4µM* | -18.7 | 2.6
COc1cccc2c(=O)n(CC(=O)N3CCc4ccccc43)ccc12 | -15.8% | 1.2% | -5.9% | ? | 15.9 | 8.0
Cc1ccc(C(=O)CCNc2ccc(F)c(Cl)c2)o1 | -7.8% | -2.3% | -3.1% | 14.1µM* | -3.8 | -4.3
O=Nc1ccc(NO)cc1 | -24.6% | -5.8% | -2.0% | 10µM* | . | .
O=C(NCc1ccco1)c1cc([N+](=O)[O-])cc([N+](=O)[O-])c1 | -7.7% | 0.7% | -1.2% | ? | 444.8 | 5.5
Cc1nnc(Sc2cc(NCCCO)c([N+](=O)[O-])c3nonc23)s1 | . | . | 0.8% | ? | . | -2.0
Clc1cccc(Cl)c1CSc1nnc(CN2CCOCC2)n1-c1ccccc1 | -5.9% | 3.6% | -3.9% | -7.4% | 12.3 | 0.3
c1ccc(SCCOCCn2cncn2)cc1 | -1.2% | -4.6% | -4.0% | 28.2µM* | ? | 0.3
CCc1ccc(N2C(=O)CN(Cc3cccs3)C2=S)cc1 | . | . | -4.1% | -0.3% | . | -11.2[21.1 µM]
CCc1ccc(Nc2ncccc2C#N)cc1 | ? | -5.1% | 0.8% | -11.1% | 35.8 | -6.9
CCN(CC)S(=O)(=O)c1ccc(N2CCCC2)c(NC(=O)CC(C)(C)C)c1 | . | . | -5.6% | . | . | -3.1
c1ccc(C[n+]2csc3ccccc32)cc1 | 14.1µM* | -11.0% | 6.8% | 2.24µM* | 32.1 | -7.7
COC(=O)[C@@]1(Cc2ccc(OC)cc2)[C@H]2c3cc(C(=O)N4CCCC4)n(Cc4ccc(C)c(F)c4F)c3C[C@H]2CN1C(=O)c1ccccc1 | -15.0% | -8.0% | -2.3% | -4.2% | . | -6.8
O=C(COc1cc(=O)n2c(n1)SCCC2)c1ccccc1 | 15.8µM* | -2.5% | 7.6% | 14.1µM* | -3.9 | -10.8
Cc1ccc(S(=O)(=O)Nc2cccnc2Oc2ccc(Cl)cc2)cc1 | . | . | -8.1% | 0.02µM* | . | -1.3
NNS(=O)(=O)c1ccc(N2CCCC2=O)c([N+](=O)[O-])c1 | . | . | -0.8% | 17.8µM* | . | -15.6
Cc1ccc(NC(=O)C(OC(=O)c2ccc(O)cc2)c2ccccc2)cc1Cl (stereo not drawn) | -9.4% | 1.3% | -1.0% | ? | ? | -12.6
COc1cc(CNn2nnnc2N)cc(Br)c1OCC(=O)NC(C)(C)C | -0.5% | -2.3% | -14.2% | 4.8% | 8.4 | 2.9
CCOC(=O)c1c(C)oc2cc(Br)c(OC(C)C(=O)OCC)cc12 (stereo not drawn) | -23.8% | -7.7% | 10.8% | 0.3% | -100.0* | .
O=C1C=CC2(OCCCO2)C(Br)=C1CO | ? | . | -2.0% | 2.5% | . | 0.0
SMILES | HPGD block | ALOX12 inhib | GLA spleen mod | ALDH1A1 inh | PNC assembly inh | GLA inh pH 4.5
CNc1ccccc(C(=O)/C=C/c2ccccc2OC)c1=O | 12.6µM* | -7.8% | 1.2% | 10µM* | 52.3 | -2.7
CCOC(=O)C1=C(C)Nc2nc(SCC)nn2C1c1ccc(OC)cc1 (stereo not drawn) | -21.2% | 5.1% | -14.7% | ? | 13.2 | 0.2
Cc1ccccc1C1C(C#N)=C2N=C(N)c3c(sc4c3CCCCC4)N2C2=C1C(=O)CC(C)(C)C2 (stereo not drawn) | -5.1% | -9.1% | 6.3% | 7.08µM* | 86.7 | -2.9
CCc1cccc(C)c1NC(=O)c1cccc(N(C)C)c1 | 14.1µM* | -29.2% | -0.9% | ? | -26.4 | 2.4
O=C(c1ccc(S(=O)(=O)Cc2ccccc2Cl)c([N+](=O)[O-])c1)N1CCN(c2ccccn2)CC1 | . | . | 1.2% | 17.8µM* | . | -6.5
CCC(=O)N(CCc1ccccc1)Cc1cc2cc(OC)ccc2[nH]c1=O | . | . | -6.0% | . | . | 13.3
COc1ccc(NC(=O)CSc2nnc(-c3ccccn3)n2N)cc1 | -12.0% | -6.9% | 3.3% | 3.5% | 21.0 | 0.1
O=C(Nc1cccnc1)/C(N=Nc1cccnc1)=C(\O)c1ccccc1 | -26.0% | -3.8% | 1.4% | 1.41µM* | -29.1 | -13.9
COc1ccc(N2C(=O)C(Cl)=C(Oc3cccc(OC)c3)C2=O)cc1 | . | . | -1.0% | 17.8µM* | . | -0.1
O=C(CSc1nnc(-c2ccncc2)n1CC1CCCO1)NCc1ccccc1 (stereo not drawn) | 2.0% | 0.7% | 2.1% | -0.7% | -17.7 | 2.6
O=C(c1ccc(F)cc1)N1CCN(Cc2ccccc2Br)CC1 | -3.4% | -3.5% | 5.4% | ? | -98.5* | 5.1
Cc1cc(NS(=O)(=O)c2ccc(Nc3nc(-c4ccc(O)cc4)cs3)cc2)no1 | 20µM* | -17.4% | -2.1% | ? | ? | 3.4
O=C(NCC1CCCO1)c1ccc(COc2ccc(F)cc2)o1 (stereo not drawn) | 25.1µM* | -9.4% | 0.9% | 10µM* | -20.3 | -5.8
CCCNC(=O)Nc1cc(S(=O)(=O)CC)ccc1O | . | . | 7.5% | . | . | 0.5
C=C(CO)C1Cc2c(ccc3c2OC2COc4cc(OC)c(OC)cc4C2C3=O)O1 (stereo not drawn) | -8.6% | 1.8% | -6.6% | 22.4µM* | . | 3.0
CC(=O)Nc1ccc(S(=O)(=O)N(CC(=O)O)Cc2ccccc2)cc1 | 0.3% | -5.9% | 1.4% | 0.6% | 8.3 | 1.8
O=C(/C=C/c1cn(CC(O)CN2CCCCC2)c2ccccc12)c1ccccc1 (stereo not drawn) | . | . | 7.3% | . | . | -7.4
COC(=O)c1ccccc1S(=O)(=O)N1CCc2nc(COc3ccccc3)c3c(c2C1)CO[C@@H](C)C3 | -1.3% | 3.3%[11.4 µM] | -3.7%[17.5 µM] | -7.3%[13.5 µM] | . | -10.1
NS(=O)(=O)c1ccc(NC(=O)c2cc(-c3cccs3)nc3ccccc23)cc1 | ? | -3.8% | -13.3% | ? | -115.1* | 5.8
